# Measurements as given in PubChem BioAssay (NCATS).
# Records with an inconclusive call do not appear. The source made the active and inactive calls. The call rests on the fitted dose curve; in most records, active means well fitted curve in the direction sought with a large enough effect; inconclusive means small, poorly fitted or top-dose-only effect, or another doubt; inactive means no such curve, though single readings can be large; an effect the other way counts as inactive or inconclusive.
# Tests used:
# [1] = qHTS of pediatric cancer cell lines to identify multiple opportunities for drug repurposing: Confirmatory screen for BT-37 cells (AID 1347117); further: potency means the concentration at half of the fitted maximal effect;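 further: viability measured after 48 h of compound exposure; nearly all actives have a fitted effect of over 55% in size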
# Procedure, shortened: (§1)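 Cells (500-1,000/well) rested 5 h, then received compounds for 48 h; metabolically active cells were measured by CellTiter-Glo luminescence. Final concentrations spanned up to 46 µM (MIPE, 11-point) or 0.59 nM-46 µM (NPC, 8-point) in primary screens, 11-point in follow-ups.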
# [2] = qHTS of pediatric cancer cell lines to identify multiple opportunities for drug repurposing: Confirmatory screen for TC32 cells (AID 1347118);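 further: potency means the concentration at half of the fitted maximal effect; cells exposed to compound for 48 h before the read; nearly all actives have a fitted effect of over 65% in size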
# Procedure, shortened: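 TC32 cells, 500-1,000/well in growth medium, compound-treated 48 h at 37 °C; viability from CellTiter-Glo luminescence. Primary screen: MIPE 11-point (0.78 nM–46 µM final), NPC 8-point (0.59 nM–46 µM final); confirmatory at 11-point dilutions.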
# [3] = qHTS of pediatric cancer cell lines to identify multiple opportunities for drug repurposing: Confirmatory screen for MG 63 (6-TG R) cells (AID 1347119); further: nearly all actives have a fitted effect of over 55% in size; further: potency means the concentration at half of the fitted maximal effect
# Procedure, shortened: as §1
# [4] = qHTS of pediatric cancer cell lines to identify multiple opportunities for drug repurposing: Confirmatory screen for U-2 OS cells (AID 1347122); further: nearly all actives have a fitted effect of over 65% in size; further: potency means the concentration at half of the fitted maximal effect
# Procedure, shortened: as §1
# [5] = qHTS of pediatric cancer cell lines to identify multiple opportunities for drug repurposing: Confirmatory screen for Rh41 cells (AID 1347123);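 further: 48 h compound exposure; nearly all actives have a fitted effect of over 60% in size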; further: potency means the concentration at half of the fitted maximal effect
# Procedure, shortened: as §1
# [6] = qHTS of pediatric cancer cell lines to identify multiple opportunities for drug repurposing: Confirmatory screen for RD cells (AID 1347124);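 further: cells exposed to compound for 48 h before viability readout; nearly all actives have a fitted effect of over 65% in size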; further: potency means the concentration at half of the fitted maximal effect
# Procedure, shortened: as §1
# [7] = qHTS of pediatric cancer cell lines to identify multiple opportunities for drug repurposing: Confirmatory screen for Rh18 cells (AID 1347125); further: nearly all actives have a fitted effect of over 55% in size; further: potency means the concentration at half of the fitted maximal effect
# Procedure, shortened: as §1
# [8] = qHTS of pediatric cancer cell lines to identify multiple opportunities for drug repurposing: Confirmatory screen for Rh30 cells (AID 1347126); further: nearly all actives have a fitted effect of over 55% in size; further: potency means the concentration at half of the fitted maximal effect
# Procedure, shortened: as §1
# [9] = qHTS of pediatric cancer cell lines to identify multiple opportunities for drug repurposing: Confirmatory screen for Saos-2 cells (AID 1347127); further: nearly all actives have a fitted effect of over 60% in size; further: potency means the concentration at half of the fitted maximal effect
# Procedure, shortened: as §1
# [10] = qHTS of pediatric cancer cell lines to identify multiple opportunities for drug repurposing: Confirmatory screen for OHS-50 cells (AID 1347128); further: potency means the concentration at half of the fitted maximal effect
# Procedure, shortened: as §1
# [11] = qHTS of pediatric cancer cell lines to identify multiple opportunities for drug repurposing: Confirmatory screen for SK-N-SH cells (AID 1347129);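 further: cells exposed to compound for 48 h before viability read; nearly all actives have a fitted effect of over 60% in size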; further: potency means the concentration at half of the fitted maximal effect
# Procedure, shortened: as §1
# [12] = system: Zika virus NS2B-NS3 protease; test: Primary screen GU AMC qHTS for Zika virus inhibitors (AID 1347154); further: nearly all actives have a fitted effect of over 70% in size; further: potency means the concentration at half of the fitted maximal effect
# Procedure, shortened: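 Fluorogenic AMC-substrate cleavage by noncovalent NS2B-NS3 protease complex (25 nM, pH 8.0 Tris buffer with Tween 20) followed for 15 minutes at room temperature (~20% conversion). Percent inhibition from ex340/em450 signal change, fitted by 4-parameter Hill equation.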
# [13] = qHTS of pediatric cancer cell lines to identify multiple opportunities for drug repurposing: Confirmatory screen for control Hh wild type fibroblast cells (AID 1347121); further: nearly all actives have a fitted effect of over 70% in size
# Procedure, shortened: as §1
# Furin (Homo sapiens) = Furin (Homo sapiens) (UniProt P09958); test: Furin counterscreen qHTS for Zika virus inhibitors (AID 1347149); further: potency means the concentration at half of the fitted maximal effect; nearly all actives have a fitted effect of over 70% in size
# Procedure, shortened: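 Fluorogenic cleavage of BOC-RVRR-AMC (2 microM final, Km ~15 µM) was monitored (ex 340, em 450 nm) at 37C after 15 min RT preincubation of 5 nM furin with compounds in HEPES pH 7.0 buffer with CaCl2 and Triton X-100. Percent inhibition was fitted to a 4-parameter Hill curve.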
# [14] = system: Zika virus NS2B-NS3 protease (unlinked complex); test: Confirmatory screen GU AMC qHTS for Zika virus inhibitors (AID 1347153); further: nearly all actives have a fitted effect of over 70% in size
# Procedure, shortened: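 Unlinked NS2B-NS3 complex (25 nM) in 10 mM Tris-HCl pH 8.0, 0.01% Tween 20 preincubated 15 min with compound, then 10 microM Bz-Nle-KRR-AMC (Km 18.3 µM). Fluorescence change over 15 min, normalized, Hill-fitted.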
# Sequence of Furin (Homo sapiens) (P09958 whole entry, looked up): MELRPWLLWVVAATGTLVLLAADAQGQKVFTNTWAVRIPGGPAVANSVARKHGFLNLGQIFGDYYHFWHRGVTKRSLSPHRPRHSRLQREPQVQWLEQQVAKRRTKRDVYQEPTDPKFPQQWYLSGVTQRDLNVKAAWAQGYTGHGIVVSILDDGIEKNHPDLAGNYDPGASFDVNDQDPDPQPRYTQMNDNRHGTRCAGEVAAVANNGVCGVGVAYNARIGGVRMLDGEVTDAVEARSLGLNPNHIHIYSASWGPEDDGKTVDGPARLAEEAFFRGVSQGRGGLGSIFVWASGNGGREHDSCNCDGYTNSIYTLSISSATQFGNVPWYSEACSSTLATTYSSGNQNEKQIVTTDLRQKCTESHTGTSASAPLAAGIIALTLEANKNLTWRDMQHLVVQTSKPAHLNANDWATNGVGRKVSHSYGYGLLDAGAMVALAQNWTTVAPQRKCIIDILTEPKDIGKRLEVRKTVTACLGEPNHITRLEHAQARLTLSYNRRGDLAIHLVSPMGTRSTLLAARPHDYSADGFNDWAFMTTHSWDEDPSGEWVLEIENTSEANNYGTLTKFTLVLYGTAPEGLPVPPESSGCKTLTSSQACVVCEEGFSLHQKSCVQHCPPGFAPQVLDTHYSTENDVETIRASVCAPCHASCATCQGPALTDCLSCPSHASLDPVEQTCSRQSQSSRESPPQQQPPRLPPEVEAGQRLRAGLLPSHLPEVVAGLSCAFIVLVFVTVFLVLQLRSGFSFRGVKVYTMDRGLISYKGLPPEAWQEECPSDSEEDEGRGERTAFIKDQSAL
Compound,Potency [1],Potency [2],Potency [3],Potency [4],Potency [5],Potency [6],Potency [7],Potency [8],Potency [9],Potency [10],Potency [11],Potency [12],Potency [13],Potency (Furin (Homo sapiens)),Potency [14]
CC(C)[C@H](C(=O)Nc1ccc(C(=O)NO)cc1)c1ccccc1,1040 nM (active),737 nM (active),657 nM (active),657 nM (active),1170 nM (active),1650 nM (active),827 nM (active),2330 nM (active),1850 nM (active),2330 nM (active),inactive,–,–,–,–
Nc1ccccc1NC(=O)c1ccc(CNC(=O)OCc2cccnc2)cc1,3020 nM (active),3020 nM (active),2400 nM (active),135 nM (active),2400 nM (active),13500 nM (active),7590 nM (active),19100 nM (active),2140 nM (active),10700 nM (active),–,inactive,–,–,–
CC(=O)OCC(=O)[C@@]1(O)[C@H](C)C[C@H]2[C@@H]3C=C(C)C4=Cc5c(cnn5-c5ccccc5)C[C@]4(C)[C@@H]3[C@@H](O)C[C@@]21C,13100 nM (active),4140 nM (active),18500 nM (active),9270 nM (active),13100 nM (active),9270 nM (active),16500 nM (active),16500 nM (active),14700 nM (active),16500 nM (active),14800 nM (active),inactive,–,–,–
O=c1[nH]nc(Sc2ncc([N+](=O)[O-])s2)n1-c1ccc2c(c1)OCCO2,16500 nM (active),6570 nM (active),11700 nM (active),9270 nM (active),10400 nM (active),9270 nM (active),–,7370 nM (active),8270 nM (active),13100 nM (active),9350 nM (active),–,–,–,–
CN1CCN(Cc2ccc(NC(=O)Nc3ccc(Oc4cc(NC(=O)C5CC5)ncn4)cc3)cc2C(F)(F)F)CC1,369 nM (active),165 nM (active),2610 nM (active),737 nM (active),233 nM (active),414 nM (active),369 nM (active),2330 nM (active),369 nM (active),585 nM (active),743 nM (active),–,–,–,–
O=C(NC1CCNCC1)c1[nH]ncc1NC(=O)c1c(Cl)cccc1Cl,2400 nM (active),2400 nM (active),–,1850 nM (active),1170 nM (active),737 nM (active),–,465 nM (active),2690 nM (active),2400 nM (active),1050 nM (active),inactive,inactive,–,–
CC(=O)Nc1nc(C)c(-c2ccc(Cl)c(S(=O)(=O)NCCO)c2)s1,18500 nM (active),7370 nM (active),2330 nM (active),14700 nM (active),5850 nM (active),–,11700 nM (active),14700 nM (active),16500 nM (active),11700 nM (active),–,inactive,–,–,–
COc1cc2c(Oc3ccc(-c4cnc(Nc5ccc(F)cc5)n(C)c4=O)cc3F)ccnc2cc1OCCCN1CCOCC1,18500 nM (active),2930 nM (active),2930 nM (active),4650 nM (active),3690 nM (active),11700 nM (active),8270 nM (active),4650 nM (active),7370 nM (active),3690 nM (active),3320 nM (active),24100 nM (active),–,–,–
CCn1cc(-c2ccnc3[nH]c(-c4cccc(CN(C)C)c4)cc23)c(-c2ccc(NC(=O)N(C)C)cc2)n1,5220 nM (active),46.5 nM (active),1850 nM (active),–,1850 nM (active),1040 nM (active),16500 nM (active),293 nM (active),16500 nM (active),–,2960 nM (active),–,–,21500 nM (active),–
COc1ccc(F)c(F)c1C(=O)c1cnc(NC2CCN(S(C)(=O)=O)CC2)nc1N,2330 nM (active),2080 nM (active),–,3290 nM (active),2330 nM (active),827 nM (active),–,inactive,–,2330 nM (active),2350 nM (active),inactive,inactive,–,–
Cc1c(CN2CCN(S(C)(=O)=O)CC2)sc2c(N3CCOCC3)nc(-c3cnc(N)nc3)nc12,2080 nM (active),737 nM (active),329 nM (active),–,928 nM (active),–,1040 nM (active),–,1310 nM (active),2330 nM (active),2960 nM (active),inactive,–,–,–
O=C(Cc1ccc(-c2ccc(OCCN3CCOCC3)cc2)cn1)NCc1ccccc1,147 nM (active),117 nM (active),82.7 nM (active),369 nM (active),92.8 nM (active),–,inactive,inactive,–,–,–,inactive,–,–,–
Cc1nc(N)ncc1-c1nc(N2CCOCC2)c2sc(C(C)(C)O)cc2n1,8270 nM (active),2330 nM (active),465 nM (active),–,–,1170 nM (active),1650 nM (active),737 nM (active),1470 nM (active),2930 nM (active),1480 nM (active),–,–,–,–
O=C(Nc1ncc(-c2cc(C(F)F)nn2-c2c(Cl)cccc2Cl)s1)C1CC1,1040 nM (active),369 nM (active),329 nM (active),1040 nM (active),928 nM (active),827 nM (active),–,13100 nM (active),465 nM (active),–,–,–,–,–,–
CC(C)(O)c1cc2nc(-c3cnc(N)nc3)nc(N3CCOCC3)c2s1,1650 nM (active),827 nM (active),369 nM (active),–,–,–,1650 nM (active),–,1650 nM (active),2930 nM (active),935 nM (active),inactive,–,–,–
CC[C@@]1(O)C(=O)OCc2c1cc1n(c2=O)Cc2cc3cc(O)ccc3nc2-1,20.8 nM (active),13.1 nM (active),65.7 nM (active),–,–,–,657 nM (active),585 nM (active),46.5 nM (active),92.8 nM (active),1870 nM (active),–,–,–,–
O=C(C=Cc1cccc(S(=O)(=O)Nc2ccccc2)c1)NO,1700 nM (active),759 nM (active),2690 nM (active),2400 nM (active),5370 nM (active),5370 nM (active),1910 nM (active),5370 nM (active),1910 nM (active),7590 nM (active),13600 nM (active),inactive,–,–,–
CCOc1cc2ncc(C#N)c(Nc3ccc(F)c(Cl)c3)c2cc1NC(=O)C=CCN(C)C,65.7 nM (active),58.5 nM (active),–,–,–,inactive,inactive,–,104 nM (active),147 nM (active),–,–,inactive,–,–
NCC(=O)Nc1ccc(-n2nc(C(F)(F)F)cc2-c2ccc3c(ccc4ccccc43)c2)cc1,2930 nM (active),1470 nM (active),–,26.1 nM (active),7370 nM (active),5220 nM (active),2610 nM (active),–,3290 nM (active),–,–,inactive,–,–,–
CC=CC1=C(C(=O)O)N2C(=O)[C@H](NC(=O)[C@H](N)c3ccc(O)cc3)[C@@H]2SC1,inactive,–,inactive,inactive,inactive,inactive,inactive,inactive,–,inactive,inactive,inactive,inactive,–,–
COc1ccc(OC)c(-c2nnc3ccc(-c4ccc(OC)c(O[C@@H]5CCOC5)c4)nn23)c1,7370 nM (active),2930 nM (active),–,–,2930 nM (active),11700 nM (active),inactive,4140 nM (active),–,6570 nM (active),–,inactive,–,–,–
Cc1cn(-c2cc(NC(=O)c3ccc(C)c(Nc4nccc(-c5cccnc5)n4)c3)cc(C(F)(F)F)c2)cn1,16500 nM (active),–,–,–,11700 nM (active),–,–,20800 nM (active),–,18500 nM (active),18700 nM (active),inactive,inactive,–,–
CC(C)(C)c1cc(NC(=O)Nc2ccc(-c3cn4c(n3)sc3cc(OCCN5CCOCC5)ccc34)cc2)no1,18500 nM (active),3290 nM (active),–,20800 nM (active),13100 nM (active),–,–,–,–,16500 nM (active),20900 nM (active),inactive,–,–,–
O=C(C=Cc1cccnc1)NCCCCC1CCN(C(=O)c2ccccc2)CC1,inactive,–,inactive,inactive,inactive,inactive,inactive,inactive,–,inactive,inactive,inactive,inactive,–,–
COc1ccc(-c2cc3c(C)nc(N)nc3n(C3CCC(OCCO)CC3)c2=O)cn1 (stereo not given),inactive,–,inactive,inactive,–,inactive,inactive,inactive,inactive,inactive,inactive,inactive,inactive,–,–
Cc1ccc(C(=O)Nc2cccc(C(F)(F)F)c2)cc1-c1ccc2nc(NCCN3CCOCC3)ncc2c1,4140 nM (active),6570 nM (active),–,4140 nM (active),5850 nM (active),7370 nM (active),7370 nM (active),5220 nM (active),8270 nM (active),8270 nM (active),inactive,–,–,–,inactive
Cc1cnc(-c2cnc(NCCNc3ccc(C#N)cn3)nc2-c2ccc(Cl)cc2Cl)[nH]1,inactive,–,737 nM (active),inactive,–,inactive,inactive,inactive,inactive,–,–,inactive,inactive,–,–
COc1ccc(-n2nc(C(N)=O)c3c2C(=O)N(c2ccc(N4CCCCC4=O)cc2)CC3)cc1,inactive,–,inactive,–,233 nM (active),1310 nM (active),inactive,147 nM (active),inactive,inactive,inactive,–,inactive,–,–
Cc1cc(Nc2cc(N3CCN(C)CC3)nc(Sc3ccc(NC(=O)C4CC4)cc3)n2)n[nH]1,–,92.8 nM (active),2610 nM (active),9270 nM (active),9270 nM (active),–,–,5850 nM (active),16500 nM (active),9270 nM (active),11800 nM (active),inactive,inactive,–,–
